# Screens: PubChem BioAssay, Broad Institute
# ALR inh: inhibitors of human sulfhydryl oxidase ALR | purified ALR, DTT oxidation, H2O2 HRP-luminol luminescence | inhibition, % (test concentration not listed) | 3.8% of 290,000 active;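 active means mean replicate inhibition above about 79%, with every replicate also reaching it, limit read from the data; inconclusive means only one of the two criteria met; inactive means mean below limit and not every replicate reaching it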
# Target sequence (P55789 whole entry, looked up): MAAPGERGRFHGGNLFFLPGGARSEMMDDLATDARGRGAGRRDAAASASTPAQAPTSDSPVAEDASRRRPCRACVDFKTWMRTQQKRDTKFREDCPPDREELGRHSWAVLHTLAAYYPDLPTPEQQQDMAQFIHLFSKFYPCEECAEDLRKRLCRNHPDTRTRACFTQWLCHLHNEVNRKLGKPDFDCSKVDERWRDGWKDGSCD
# Mot1-301 SUMO: blocks SUMOylation pathway, rescuing yeast Mot1-301 growth | 1% of 320,000 active | growth rescue, % at 18.8 µM | S. cerevisiae Mot1-301 growth rescue, ATP luminescence, 38.5C; percent above DMSO median, 100 means doubled;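 active means every valid replicate shows activation above 250% relative to neutral control wells; inactive means the rest, any valid replicate at or below 250%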;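 further: OY570 slx delta 5 strain wells were the positive control but not used for scaling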
# AI-2 QS modul: modulators of Vibrio harveyi AI-2 quorum sensing system; Vibrio harveyi JMH597 AI-2 luminescence/OD600 ratio, 9 h; stronger effect = lower value; strain lacks LuxN and CqsS sensors; 0 = neutral-control median; activity change, % at 7.5 µM; 0.4% of 300,000 active; AID 2094; in the data active means activity change below about -75%, passing the limit was not always enough; inconclusive means no clear call, values can overlap the other calls;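 further: luminescence divided by OD600 gain over 9 h not by final OD600 alone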
# HIF act: HIF pathway transcriptional activation; AID 1910; activation, % at 7.5 µM (by protocol); U2OS HRE-luciferase reporter, luminescence; normalized: DMSO 0%, desferrioxamine 100%; 0.32% of 300,000 active;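 active means mean activation of at least 10% of the iron chelator positive control signal, with at least half of replicates also reaching 10%; inconclusive means mean and replicate majority disagree about reaching 10%; inactive means mean and most replicates under 10%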
# The depositor's hits bear a star; i = inactive; ? = inconclusive; . = no result given. The list is not random: actives were taken first. Their share in the collection is about 4.8%.
SMILES,ALR inh,Mot1-301 SUMO,AI-2 QS modul,HIF act
O=C(CSc1nc2ncc(Cl)cc2[nH]1)N1CCC(Cc2ccccc2)CC1,-6,12,.,.
O=C(COC(=O)c1ccc(F)cc1F)Nc1ccc(Cl)cn1,-3,-17,.,.
O=C(CSc1nnc(-c2ccccc2O)o1)Oc1ccc(Br)cc1,-3,-22,20,0
Cc1ccc(C)c(OCCC(=O)Nc2cccc(S(=O)(=O)N3CCCCC3)c2)c1,-4,-11,.,.
CCOc1ccccc1-n1c(SC(C)C(=O)NCC2CCCO2)nc2ccccc2c1=O (stereo unspecified),-1,5,.,.
Cc1cc(C)c2c(N)c(C(=O)Nc3ccc([N+](=O)[O-])cc3)sc2n1,0,21,6,1
Oc1cc2ccccc2cc1-c1n[nH]c(=S)o1,97*,.,19,-1
O=C(CSc1nc2c(sc3ccccc32)c(=O)n1CCCN1CCCC1)NCc1ccco1,98*,-3,13,1
Cc1cccc(N2CCN(C(=O)CCNS(=O)(=O)c3cccs3)CC2C)c1 (stereo unspecified),93*,2,13,0
COC(=O)[C@]1(Cc2ccccc2)N[C@H](CN(C)S(=O)(=O)c2ccc(-c3ccccc3)cc2)[C@@H]2C(=O)N(C)C(=O)[C@@H]21,.,2,.,.
CCC(NC(=O)CN1CCN(C(=O)c2cccs2)CC1)c1ccc(C)cc1 (stereo unspecified),-1,-21,.,.
CSCc1ccc(C(=O)NC2CC(C)(C)Cc3c2cnn3-c2ccc(F)cc2)o1 (stereo unspecified),94*,15,32,0
O=C(CN1C(=O)NC2(CCCCCCC2)C1=O)NC(=O)NCc1ccco1,.,337*,5,0
CC(C)c1c(C(=O)N/N=C/c2cccc(OCc3ccccc3)c2)nnn1-c1nonc1N,-2,16,19,-1
O=C(NNC(=O)c1ccc(O)c(Cl)c1)c1cccc(S(=O)(=O)N2CCOCC2)c1,3,-2,2,-1
Cc1cc(N2CCCC2)ccc1NC(=O)CN1C(=O)NC(C)(c2ccccc2)C1=O (stereo unspecified),99*,1,-11,-3
COc1cc(/C=C2\SC(=Nc3ccc(Cl)c(C(=O)O)c3)NC2=O)c(Br)c(Br)c1O,98*,9,1,0
Cc1cc(OC(=O)c2ccccc2F)c([N+](=O)[O-])c(=O)[nH]1,-3,209,-1,-2
O=[N+]([O-])c1ccc(O)c(/C=N/Nc2ccccn2)c1,.,0,-19,63*
Oc1ccc(N2CCN(C(c3cccs3)c3nnnn3CCc3ccccc3)CC2)cc1 (stereo unspecified),96*,128,18,-5
O=C(O)c1ccccc1NC(=O)c1ccccc1Nc1ccccc1,98*,-16,15,0
C/C(=N/Nc1ccnc2cc(Cl)ccc12)c1ccc(O)cc1,93*,3,14,1
Cc1ccccc1/C=N\NC(=O)c1ccc(Cn2cccn2)o1,-6,-9,23,0
O=C(Nc1ccc2c(c1)C(=O)NC2=O)c1cccc(Cl)c1,.,4,26,0
O=C(Nc1ccc(S(=O)(=O)Nc2ncccn2)cc1)c1ccc2ncsc2c1,99*,-45,12,0
SMILES,ALR inh,Mot1-301 SUMO,AI-2 QS modul,HIF act
Cc1cc(N)n2ncc(-c3ccccc3)c2n1,90*,0,8,4
COC1CCCCC1Nc1cccc(SC)c1 (stereo unspecified),99*,-20,21,-1
Cc1ccc(C(=O)NC(=S)NNC(=O)COc2ccc([N+](=O)[O-])cc2)cc1,99*,-1,?,0
Clc1ccc2c(NNc3ccccc3Cl)ccnc2c1,0,8,6,0
O=C(NC(=S)N1CCN(c2ccccc2)CC1)c1ccco1,98*,2,.,.
COc1ccc(C(=O)CC(=O)C(=O)Nc2cccc(F)c2)cc1,80*,15,49,1
CCSc1nnc(NC(=O)c2cccc(S(=O)(=O)N(C)c3ccc(C)cc3)c2)s1,98*,-13,37,-3
Oc1c(C(Nc2cccc(C(F)(F)F)c2)c2ccncc2)ccc2cccnc12 (stereo unspecified),.,-15,-34,24*
Cc1c(OCC(=O)NC(Cc2ccc(Cl)cc2)C(=O)O)ccc2c1oc(=O)c1ccccc12 (stereo unspecified),88*,2,18,0
OCC1CCCN(Cc2ccc(-c3ccccc3)cc2)C1 (stereo unspecified),99*,70,5,0
